The panel holds about 83,000 compounds, 20% with a hit somewhere; the sample as a whole holds those more often.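 Step 1: grow cells in 96-well plates. Step 2: add test compound at a single concentration. Step 3: incubate 48 h. Step 4: record percent growth.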 Values without a mark were called inactive. Activity calls are given as the source filed them. How the source made its calls: active means growth percent below 10; inactive means the rest.
test system: HL-60(TB) leukemia; experiment: NCI-60 one-dose screen, 48 h (100 = growth as untreated, 0 = no growth, -100 = all killed); conditions: 10 µM unless noted

**Q.** How did the growth turn out when CC(=O)O[C@]1(C)CC[C@H]2[C@H](CNCCc3ccc(Cl)cc3)C(=O)O[C@@H]2C2=C(C)C(=O)C[C@H]21 was run?
**A.** 89.2%

**Q.** O=C(/C=C/c1c(Cl)nc2sccn12)c1ccc(F)c(F)c1 was tested. Which growth did it give?
**A.** 78.3%

**Q.** With CN(C)c1cnccn1 as the molecule, how does the growth read?
**A.** 90.3%

**Q.** Which growth does the source give for O=C1N(c2ccccc2)C(=S)N[C@]12[C@H](c1ccccc1)C1CCCN1[C@]21C(=O)NC2C=CC(Cl)=C[C@H]21 (stereo not given in full) here?
**A.** 81.5%

**Q.** How did the growth turn out when O=C(Nc1ccccc1C(F)(F)F)C1=NCCCCN1 was run?
**A.** 99.8%

**Q.** COc1ccc(-c2cc(-c3cccc(Cl)c3)c(C#N)c(=O)[nH]2)c(OC)c1 was tested. Which growth did it give?
**A.** 95.6%

**Q.** For COc1ccc(Cn2cc(Cn3cc(C=C4C(=O)NC(=O)NC4=O)c4ccccc43)nn2)cc1, which growth is on record?
**A.** 82.6%

**Q.** O=C(O)C[C@H](O)C[C@H](O)/C=C/c1c(C2CC2)nc2ccccc2c1-c1ccc(F)cc1 was tested. Which growth did it give?
**A.** 66.2%

**Q.** Which growth does the source give for COc1c(B(O)O)cccc1-c1nc2ccc3[nH]ncc3c2c2c1CCCC2 here?
**A.** -28.1% (active)

**Q.** Which growth does the source give for CC(C)=CCC[C@](C)(O)[C@H]1CC[C@]2(C)[C@@H]1CC[C@@H]1[C@@]3(C)CC/C(=N/O)C(C)(C)[C@@H]3CC[C@]12C here?
**A.** 5.25% [100 µM] (active)

**Q.** With Nc1nc(N)c2c(n1)NC(c1ccc(F)cc1)C1CCc3ccccc3C1=N2 (stereo not given) as the molecule, how does the growth read?
**A.** 16.5%

**Q.** For Nc1nccc(=S)[nH]1, which growth is on record?
**A.** 79.9%

**Q.** With Nc1n[nH]c2ccc([C@@H]3Nc4ccc5[nH]ncc5c4[C@H]4C5C=CC(C5)[C@@H]34)cc12 (stereo not given in full) as the molecule, how does the growth read?
**A.** -24.9% (active)

**Q.** For COc1ccc(C(=O)C2CC2c2ccc(Cl)cc2)cc1 (stereo not given), which growth is on record?
**A.** 14.1%

**Q.** With Cc1cc(N2CCN(C)CC2)nc(NCc2cc(Nc3ccnc4cc(Cl)ccc34)ccc2F)n1 as the molecule, how does the growth read?
**A.** -53.5% (active)

**Q.** For COCCn1cc(-c2csc(-c3cn(C)c4ccc(F)cc34)n2)c2cccnc21, which growth is on record?
**A.** 84.7%

**Q.** Which growth does the source give for C=C(C)C1CCC(=C)C2CCC3(C)OC12/C=C(/COC(C)=O)CCC3O (stereo not given) here?
**A.** 90.8%

**Q.** For Cc1cc(C)n(-c2nc(-c3cccs3)c(C#N)c(=O)[nH]2)n1, which growth is on record?
**A.** 94.4%

**Q.** With CC1(C)CN(CCNc2nccc(-c3c(-c4cccc(O)c4)nc4sccn34)n2)S(=O)(=O)N1 as the molecule, how does the growth read?
**A.** 82.5%

**Q.** How did the growth turn out when Clc1ccc(Cc2nc3ccccc3s2)cc1 was run?
**A.** 98.6%

**Q.** O=[N+]([O-])c1ccc(O)cc1Br was tested. Which growth did it give?
**A.** 99.9%

**Q.** Which growth does the source give for COc1ccc(NC(=O)c2sc3nc(C)c(C(=O)/C=C/c4ccccc4)cc3c2N)cc1 here?
**A.** 24.2%

**Q.** For Cc1cc(N)c(S(=O)(=O)O)c(N)c1, which growth is on record?
**A.** 98.9%

**Q.** Which growth does the source give for NS(=O)(=O)c1cnccc1-n1ccc(=O)c(S(N)(=O)=O)c1 here?
**A.** 55.9%

**Q.** For COC(=O)c1ccc2c(c1)c1c(C)c3ccncc3c(C)c1n2C, which growth is on record?
**A.** 32.5%

**Q.** With NC(=O)c1cccc(-n2ccc3cc(NC(=O)Nc4ccc(Cl)c(Cl)c4)ccc32)n1 as the molecule, how does the growth read?
**A.** 102%

**Q.** Which growth does the source give for Cn1cc(-c2nc(-c3c[nH]c4ncc(F)cc34)cs2)c2cccnc21 here?
**A.** 103%

**Q.** COc1ccc(/C=N/NC(=O)Cn2c(-c3ccc(S(C)(=O)=O)cc3)nc3ccccc32)cc1 was tested. Which growth did it give?
**A.** 161%

**Q.** With NS(=O)(=O)c1ccc(-n2nc(-c3ccc(Cl)cc3)c3ccccc3c2=O)cc1 as the molecule, how does the growth read?
**A.** 95.2%

**Q.** Which growth does the source give for O=[N+]([O-])c1ccccc1NC1c2ccccc2Oc2ccccc21 here?
**A.** -14.4% (active)

**Q.** With Cc1ccc(-c2nc(/C=N/Nc3cc(C)nc4ccc(Cl)cc34)c(C)o2)cc1 as the molecule, how does the growth read?
**A.** -19.6% (active)

**Q.** O=S(=O)(O)c1ccc(O)c2ccccc12 was tested. Which growth did it give?
**A.** 86%

**Q.** How did the growth turn out when CC(C)(C)OC(=O)Nc1ccc2c(c1)C(NC(=O)Nc1cccc(C#N)c1)CC(C)(C)O2 (stereo not given) was run?
**A.** 5.38% (active)

**Q.** COc1ccc(Cl)cc1Nc1nc(C(F)(F)F)ccc1C(=O)N/N=C/c1ccc(N(C)C)cc1 was tested. Which growth did it give?
**A.** 85.4%

**Q.** N#Cc1c(-c2ccccc2)nc(SCC(O)CN2CCOCC2)nc1N1CCOCC1 (stereo not given) was tested. Which growth did it give?
**A.** 72.2%

**Q.** Which growth does the source give for N#Cc1c2ccccc2c2n1-c1ccccc1OC(c1ccccc1)C2=O (stereo not given) here?
**A.** 43.4%

**Q.** COc1ccc(Cn2c(Br)c3c(c2-c2cc(OC)c(OC)c(OC)c2)CCc2sc(N)nc2-3)cc1 was tested. Which growth did it give?
**A.** -14.5% (active)

**Q.** How did the growth turn out when COc1cc(-c2cc(/C=C/C(=O)c3ccc(F)c(F)c3)[nH]n2)cc(OC)c1OC was run?
**A.** 82.6%

**Q.** How did the growth turn out when O=C(Nc1nc(-c2ccccc2)cs1)c1cc(-c2ccc(Br)cc2)nc2ccccc12 was run?
**A.** 31.5%

**Q.** With Cc1cc(Cl)ccc1Nc1nc(C(F)(F)F)ccc1C(=O)N/N=C/c1ccc([N+](=O)[O-])cc1 as the molecule, how does the growth read?
**A.** -24.1% (active)

From PubChem BioAssay (NCI)
